# PMC7862700, “An all-to-all approach to the identification of sequence-specific readers for epigenetic DNA modifications on cytosine”
# Key:
# Test in all cases: DAPPL (digital affinity profiling via proximity ligation, sequencing); 10 mM Tris-HCl pH 7.5, 50 mM NaCl, 1 mM DTT, 4% glycerol, room temperature, 30 min; GST-TFs on glutathione beads, 16-mer random dsDNA library, 0.1% formaldehyde crosslink after washing; high values mean tight binding
# FLI1 = biological target: T1, FLI1 (Homo sapiens, UniProt Q01543 1-452); conditions: protein: recombinant; tags: N-terminal GST; dsDNA, one strand shown
# T1 sequence: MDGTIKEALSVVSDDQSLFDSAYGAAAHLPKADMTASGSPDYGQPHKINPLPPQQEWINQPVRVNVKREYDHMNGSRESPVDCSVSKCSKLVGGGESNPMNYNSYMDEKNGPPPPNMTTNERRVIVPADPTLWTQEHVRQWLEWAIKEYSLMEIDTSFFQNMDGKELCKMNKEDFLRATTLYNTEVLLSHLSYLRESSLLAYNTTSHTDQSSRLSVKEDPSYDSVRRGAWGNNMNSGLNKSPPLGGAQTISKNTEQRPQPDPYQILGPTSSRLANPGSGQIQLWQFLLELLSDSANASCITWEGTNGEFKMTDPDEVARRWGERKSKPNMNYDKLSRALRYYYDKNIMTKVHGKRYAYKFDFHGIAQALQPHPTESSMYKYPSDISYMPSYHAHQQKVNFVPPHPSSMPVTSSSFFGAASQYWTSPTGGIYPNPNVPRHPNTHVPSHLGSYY
# In short: (§1)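 Pools of DNA-barcoded human transcription factors, expressed in yeast as GST fusions on glutathione beads and combined with a tag-only sample, were incubated with 200 nmole of a 16-mer random double-stranded DNA library. Incubation took 30 min at room temperature in Tris/NaCl/DTT/glycerol buffer and was followed by washing, 0.1% formaldehyde crosslinking, proximity ligation (BsaI/T4 ligase, 1 h, 37 °C), PCR amplification and sequencing on an Illumina NextSeq500. Binding signal is the ratio of a hexamer's read frequency for a factor to its frequency for the tag-only sample.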
# ELK1 = biological target: T2, ELK1 (Homo sapiens, UniProt P19419 1-428); conditions: protein: recombinant; tags: N-terminal GST; dsDNA, one strand shown
# T2 sequence: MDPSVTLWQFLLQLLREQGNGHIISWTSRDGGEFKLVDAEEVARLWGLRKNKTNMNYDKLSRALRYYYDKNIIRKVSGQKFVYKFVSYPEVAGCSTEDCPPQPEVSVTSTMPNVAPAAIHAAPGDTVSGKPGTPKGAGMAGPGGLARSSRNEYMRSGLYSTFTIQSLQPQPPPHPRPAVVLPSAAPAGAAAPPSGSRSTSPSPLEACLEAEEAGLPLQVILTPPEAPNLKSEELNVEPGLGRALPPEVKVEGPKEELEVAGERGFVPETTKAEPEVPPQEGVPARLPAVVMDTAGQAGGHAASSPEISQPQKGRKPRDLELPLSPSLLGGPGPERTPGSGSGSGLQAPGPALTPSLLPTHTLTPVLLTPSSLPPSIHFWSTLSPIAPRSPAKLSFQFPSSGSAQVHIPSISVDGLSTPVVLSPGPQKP
# In short: as §1
# GABPA = biological target: T3, GABPA (Homo sapiens, UniProt Q06546 1-454); conditions: protein: recombinant; tags: N-terminal GST; dsDNA, one strand shown
# T3 sequence: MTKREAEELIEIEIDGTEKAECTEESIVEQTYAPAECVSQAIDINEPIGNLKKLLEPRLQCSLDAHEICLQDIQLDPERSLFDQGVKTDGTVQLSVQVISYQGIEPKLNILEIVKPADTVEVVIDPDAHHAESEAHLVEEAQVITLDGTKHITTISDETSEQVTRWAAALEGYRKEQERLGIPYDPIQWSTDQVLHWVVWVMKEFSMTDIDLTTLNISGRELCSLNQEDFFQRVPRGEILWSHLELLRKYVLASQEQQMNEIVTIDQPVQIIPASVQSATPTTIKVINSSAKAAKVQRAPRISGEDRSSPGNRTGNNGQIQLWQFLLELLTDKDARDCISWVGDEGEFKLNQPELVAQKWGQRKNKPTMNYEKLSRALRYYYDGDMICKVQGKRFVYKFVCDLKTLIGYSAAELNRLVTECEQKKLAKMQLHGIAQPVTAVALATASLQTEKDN
# In short: as §1
# ERG = biological target: T4, ERG (Homo sapiens, UniProt P11308 1-479); conditions: protein: recombinant; tags: N-terminal GST; dsDNA, one strand shown
# T4 sequence: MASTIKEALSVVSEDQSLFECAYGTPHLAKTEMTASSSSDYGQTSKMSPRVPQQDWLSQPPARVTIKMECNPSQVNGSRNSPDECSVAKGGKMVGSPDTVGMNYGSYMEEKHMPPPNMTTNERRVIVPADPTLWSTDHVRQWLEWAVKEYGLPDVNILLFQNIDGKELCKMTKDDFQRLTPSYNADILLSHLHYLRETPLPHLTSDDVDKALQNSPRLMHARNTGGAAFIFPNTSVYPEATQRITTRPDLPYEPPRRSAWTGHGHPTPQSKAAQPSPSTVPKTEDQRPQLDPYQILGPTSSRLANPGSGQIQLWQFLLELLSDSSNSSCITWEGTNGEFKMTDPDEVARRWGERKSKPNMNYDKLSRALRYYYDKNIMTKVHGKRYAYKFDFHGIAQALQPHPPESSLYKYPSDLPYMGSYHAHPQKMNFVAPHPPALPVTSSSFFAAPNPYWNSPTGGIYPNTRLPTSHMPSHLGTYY
# In short: as §1
# ELF1 = ELF1 (Homo sapiens, UniProt P32519 1-619); conditions: protein: recombinant; tags: N-terminal GST; dsDNA, one strand shown
# Sequence of ELF1 (P32519 whole entry): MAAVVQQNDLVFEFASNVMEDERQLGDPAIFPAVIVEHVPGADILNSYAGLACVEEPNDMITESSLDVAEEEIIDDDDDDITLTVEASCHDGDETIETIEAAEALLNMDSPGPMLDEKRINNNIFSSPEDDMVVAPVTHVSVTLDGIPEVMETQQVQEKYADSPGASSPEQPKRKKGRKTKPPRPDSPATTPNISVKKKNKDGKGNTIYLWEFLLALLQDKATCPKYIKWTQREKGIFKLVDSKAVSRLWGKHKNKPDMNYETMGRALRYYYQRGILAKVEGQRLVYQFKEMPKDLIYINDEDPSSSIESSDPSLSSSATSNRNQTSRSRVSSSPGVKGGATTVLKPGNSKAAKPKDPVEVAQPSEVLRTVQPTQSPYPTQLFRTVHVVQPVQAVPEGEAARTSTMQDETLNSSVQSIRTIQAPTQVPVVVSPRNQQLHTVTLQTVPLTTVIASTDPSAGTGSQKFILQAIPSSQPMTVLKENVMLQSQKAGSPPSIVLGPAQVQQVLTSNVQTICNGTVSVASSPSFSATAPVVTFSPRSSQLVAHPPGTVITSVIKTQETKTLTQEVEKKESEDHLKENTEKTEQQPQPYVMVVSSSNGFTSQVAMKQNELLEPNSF
# In short: as §1
# EHF = biological target: T5, EHF (Homo sapiens, UniProt Q9NZC4 1-300); conditions: protein: recombinant; tags: N-terminal GST; dsDNA, one strand shown
# T5 sequence: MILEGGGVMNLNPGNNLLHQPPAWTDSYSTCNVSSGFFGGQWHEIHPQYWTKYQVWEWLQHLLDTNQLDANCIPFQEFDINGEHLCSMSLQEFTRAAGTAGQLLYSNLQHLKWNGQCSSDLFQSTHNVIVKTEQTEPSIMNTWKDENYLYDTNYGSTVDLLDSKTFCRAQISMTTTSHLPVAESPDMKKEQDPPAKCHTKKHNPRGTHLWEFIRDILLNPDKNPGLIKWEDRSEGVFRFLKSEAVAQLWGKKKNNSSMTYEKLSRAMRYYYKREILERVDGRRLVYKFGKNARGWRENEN
# In short: as §1
# SPI1 = SPI1 (Homo sapiens, UniProt P17947 1-270); conditions: protein: recombinant; tags: N-terminal GST; dsDNA, one strand shown
# In short: as §1
# SPIB = SPIB (Homo sapiens, UniProt Q01892 1-262); conditions: protein: recombinant; tags: N-terminal GST; dsDNA, one strand shown
# Sequence of SPIB (Q01892 whole entry): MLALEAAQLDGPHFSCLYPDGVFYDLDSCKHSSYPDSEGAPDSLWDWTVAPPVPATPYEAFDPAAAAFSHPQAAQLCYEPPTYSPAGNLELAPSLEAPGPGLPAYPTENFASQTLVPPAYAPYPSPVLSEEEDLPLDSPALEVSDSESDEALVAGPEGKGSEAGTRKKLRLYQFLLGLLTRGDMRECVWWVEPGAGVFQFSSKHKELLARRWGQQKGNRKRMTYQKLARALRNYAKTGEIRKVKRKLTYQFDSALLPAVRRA
# In short: as §1
# ELK3 = biological target: T6, ELK3 (Homo sapiens, UniProt P41970 1-407); conditions: protein: recombinant; tags: N-terminal GST; dsDNA, one strand shown
# T6 sequence: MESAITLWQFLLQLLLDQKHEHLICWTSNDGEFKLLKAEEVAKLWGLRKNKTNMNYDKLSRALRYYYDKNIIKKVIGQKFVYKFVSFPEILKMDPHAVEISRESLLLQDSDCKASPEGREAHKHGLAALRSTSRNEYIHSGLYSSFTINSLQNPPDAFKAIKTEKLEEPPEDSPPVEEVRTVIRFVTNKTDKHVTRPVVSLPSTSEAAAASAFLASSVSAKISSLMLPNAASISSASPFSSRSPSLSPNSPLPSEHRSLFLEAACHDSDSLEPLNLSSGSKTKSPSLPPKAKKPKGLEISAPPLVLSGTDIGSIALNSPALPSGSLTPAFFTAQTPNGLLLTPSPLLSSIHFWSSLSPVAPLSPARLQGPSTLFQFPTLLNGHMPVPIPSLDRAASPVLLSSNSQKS
# In short: as §1
# FEV = biological target: T7, FEV (Homo sapiens, UniProt Q99581 1-238); conditions: protein: recombinant; tags: N-terminal GST; dsDNA, one strand shown
# T7 sequence: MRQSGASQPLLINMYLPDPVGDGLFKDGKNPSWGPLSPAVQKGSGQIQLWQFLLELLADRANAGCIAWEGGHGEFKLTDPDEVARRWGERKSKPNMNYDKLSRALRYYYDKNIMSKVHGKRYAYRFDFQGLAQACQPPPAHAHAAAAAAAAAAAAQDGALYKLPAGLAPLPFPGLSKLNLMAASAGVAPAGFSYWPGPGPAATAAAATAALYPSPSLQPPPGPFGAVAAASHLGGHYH
# In short: as §1
# ETV5 = ETV5 (Homo sapiens, UniProt P41161 1-510); conditions: protein: recombinant; tags: N-terminal GST; dsDNA, one strand shown
# Sequence of ETV5 (P41161 whole entry): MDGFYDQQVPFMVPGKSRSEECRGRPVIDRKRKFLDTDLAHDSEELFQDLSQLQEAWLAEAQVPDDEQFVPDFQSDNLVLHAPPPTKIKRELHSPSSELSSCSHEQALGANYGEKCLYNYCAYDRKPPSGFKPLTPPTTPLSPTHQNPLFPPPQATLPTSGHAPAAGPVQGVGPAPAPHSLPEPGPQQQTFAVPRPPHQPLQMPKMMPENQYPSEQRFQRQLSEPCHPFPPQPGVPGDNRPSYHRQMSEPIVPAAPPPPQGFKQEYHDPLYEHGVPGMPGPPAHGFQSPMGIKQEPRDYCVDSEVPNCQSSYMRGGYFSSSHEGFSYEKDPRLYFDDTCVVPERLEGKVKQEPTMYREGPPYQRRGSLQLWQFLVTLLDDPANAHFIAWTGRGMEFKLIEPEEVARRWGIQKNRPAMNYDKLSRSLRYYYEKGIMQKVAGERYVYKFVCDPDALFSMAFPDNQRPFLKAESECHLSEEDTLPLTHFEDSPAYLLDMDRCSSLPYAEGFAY
# In short: as §1
# HSF1 = HSF1 (Homo sapiens, UniProt Q00613 1-529); conditions: protein: recombinant; tags: N-terminal GST; chain copies: 3; dsDNA, one strand shown
# Sequence of HSF1 (Q00613 whole entry): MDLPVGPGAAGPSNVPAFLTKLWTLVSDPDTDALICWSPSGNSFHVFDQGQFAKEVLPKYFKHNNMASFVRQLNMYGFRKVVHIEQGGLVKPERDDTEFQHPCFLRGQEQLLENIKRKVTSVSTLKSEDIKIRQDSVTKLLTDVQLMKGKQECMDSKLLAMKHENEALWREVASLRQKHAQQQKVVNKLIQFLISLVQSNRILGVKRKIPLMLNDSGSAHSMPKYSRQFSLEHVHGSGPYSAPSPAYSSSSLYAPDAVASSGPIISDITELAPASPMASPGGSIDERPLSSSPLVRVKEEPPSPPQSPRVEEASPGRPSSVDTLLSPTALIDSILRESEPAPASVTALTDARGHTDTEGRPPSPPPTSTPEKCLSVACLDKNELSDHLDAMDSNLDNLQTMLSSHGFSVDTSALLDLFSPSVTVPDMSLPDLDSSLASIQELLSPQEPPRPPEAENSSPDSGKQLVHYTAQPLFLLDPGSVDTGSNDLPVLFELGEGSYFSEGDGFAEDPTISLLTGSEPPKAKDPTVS
# In short: as §1
# SPIC = biological target: T8, SPIC (Homo sapiens, UniProt Q8N5J4 1-248); conditions: protein: recombinant; tags: N-terminal GST; dsDNA, one strand shown
# T8 sequence: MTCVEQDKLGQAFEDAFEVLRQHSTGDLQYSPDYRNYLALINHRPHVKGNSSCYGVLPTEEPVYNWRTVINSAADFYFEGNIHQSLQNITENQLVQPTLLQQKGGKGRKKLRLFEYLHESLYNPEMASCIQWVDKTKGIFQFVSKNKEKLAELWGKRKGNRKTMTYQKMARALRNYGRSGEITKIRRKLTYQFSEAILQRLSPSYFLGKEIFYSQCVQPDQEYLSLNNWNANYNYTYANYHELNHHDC
# In short: as §1
# ELF4 = ELF4 (Homo sapiens, UniProt Q99607 1-663); conditions: protein: recombinant; tags: N-terminal GST; dsDNA, one strand shown
# Sequence of ELF4 (Q99607 whole entry): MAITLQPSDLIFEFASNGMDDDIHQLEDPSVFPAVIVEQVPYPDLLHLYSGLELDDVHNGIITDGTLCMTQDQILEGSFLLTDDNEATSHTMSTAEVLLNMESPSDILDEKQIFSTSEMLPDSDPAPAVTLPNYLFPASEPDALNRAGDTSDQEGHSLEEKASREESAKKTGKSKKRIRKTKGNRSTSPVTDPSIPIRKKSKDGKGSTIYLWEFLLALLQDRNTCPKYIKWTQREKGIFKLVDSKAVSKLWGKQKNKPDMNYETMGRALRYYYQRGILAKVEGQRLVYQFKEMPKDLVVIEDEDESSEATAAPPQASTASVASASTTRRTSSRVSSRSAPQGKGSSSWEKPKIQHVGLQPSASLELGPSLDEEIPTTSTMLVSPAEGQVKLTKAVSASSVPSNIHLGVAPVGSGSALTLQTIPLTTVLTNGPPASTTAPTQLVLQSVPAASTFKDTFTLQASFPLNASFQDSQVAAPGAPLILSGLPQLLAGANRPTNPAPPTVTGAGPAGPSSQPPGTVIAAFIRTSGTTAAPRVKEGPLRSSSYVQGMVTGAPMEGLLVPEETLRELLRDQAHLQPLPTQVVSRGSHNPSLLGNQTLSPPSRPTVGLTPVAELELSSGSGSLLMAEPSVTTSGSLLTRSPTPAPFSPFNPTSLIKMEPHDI
# In short: as §1
# ELK4 = biological target: T9, ELK4 (Homo sapiens, UniProt P28324-2 1-405); conditions: protein: recombinant; tags: N-terminal GST; dsDNA, one strand shown
# T9 sequence: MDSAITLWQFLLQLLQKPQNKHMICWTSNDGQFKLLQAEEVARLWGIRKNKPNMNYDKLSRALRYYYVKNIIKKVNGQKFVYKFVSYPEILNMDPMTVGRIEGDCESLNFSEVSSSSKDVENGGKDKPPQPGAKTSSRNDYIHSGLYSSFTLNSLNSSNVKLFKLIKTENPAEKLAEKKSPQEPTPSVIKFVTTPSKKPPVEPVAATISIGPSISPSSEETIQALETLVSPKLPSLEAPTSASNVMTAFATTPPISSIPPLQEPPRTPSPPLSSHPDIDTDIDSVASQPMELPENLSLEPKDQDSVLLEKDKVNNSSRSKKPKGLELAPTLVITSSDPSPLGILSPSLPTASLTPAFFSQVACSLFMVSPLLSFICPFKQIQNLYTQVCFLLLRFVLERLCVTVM
# In short: as §1
# ETV2 = biological target: T10, ETV2 (Homo sapiens, UniProt O00321 1-342); conditions: protein: recombinant; tags: N-terminal GST; dsDNA, one strand shown
# T10 sequence: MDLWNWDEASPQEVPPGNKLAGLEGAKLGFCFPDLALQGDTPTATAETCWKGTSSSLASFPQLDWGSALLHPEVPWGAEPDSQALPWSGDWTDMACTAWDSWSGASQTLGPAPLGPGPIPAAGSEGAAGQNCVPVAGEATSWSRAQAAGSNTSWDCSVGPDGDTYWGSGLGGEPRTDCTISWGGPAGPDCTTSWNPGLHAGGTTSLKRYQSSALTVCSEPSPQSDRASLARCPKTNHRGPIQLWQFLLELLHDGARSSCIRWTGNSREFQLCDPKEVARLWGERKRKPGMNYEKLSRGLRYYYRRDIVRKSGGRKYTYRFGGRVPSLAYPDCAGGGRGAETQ
# In short: as §1
# ELF3 = biological target: T11, ELF3 (Homo sapiens, UniProt P78545 1-371); conditions: protein: recombinant; tags: N-terminal GST; dsDNA, one strand shown
# T11 sequence: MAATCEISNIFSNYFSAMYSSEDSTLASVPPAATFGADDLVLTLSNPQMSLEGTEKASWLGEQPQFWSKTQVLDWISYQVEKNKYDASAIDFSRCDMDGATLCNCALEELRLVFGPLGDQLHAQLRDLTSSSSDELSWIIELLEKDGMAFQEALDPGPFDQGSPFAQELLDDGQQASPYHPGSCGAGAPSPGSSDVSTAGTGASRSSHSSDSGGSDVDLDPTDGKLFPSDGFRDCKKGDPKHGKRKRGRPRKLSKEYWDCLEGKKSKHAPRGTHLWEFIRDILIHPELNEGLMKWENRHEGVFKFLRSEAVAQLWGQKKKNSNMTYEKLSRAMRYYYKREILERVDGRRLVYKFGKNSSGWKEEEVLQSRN
# In short: as §1
# CRX = CRX (Homo sapiens, UniProt O43186 1-299); conditions: protein: recombinant; tags: N-terminal GST; dsDNA, one strand shown
# Sequence of CRX (O43186 whole entry): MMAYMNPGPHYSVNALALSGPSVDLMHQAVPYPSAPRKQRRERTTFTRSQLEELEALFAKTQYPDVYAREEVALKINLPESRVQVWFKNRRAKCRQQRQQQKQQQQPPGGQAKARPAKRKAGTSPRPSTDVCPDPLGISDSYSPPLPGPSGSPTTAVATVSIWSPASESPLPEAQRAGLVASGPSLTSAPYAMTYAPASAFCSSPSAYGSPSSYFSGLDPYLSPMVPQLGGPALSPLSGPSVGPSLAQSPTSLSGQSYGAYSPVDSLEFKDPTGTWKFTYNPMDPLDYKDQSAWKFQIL
# In short: as §1
# ETV1 = ETV1 (Homo sapiens, UniProt P50549 1-477); conditions: protein: recombinant; tags: N-terminal GST; dsDNA, one strand shown
# Sequence of ETV1 (P50549 whole entry): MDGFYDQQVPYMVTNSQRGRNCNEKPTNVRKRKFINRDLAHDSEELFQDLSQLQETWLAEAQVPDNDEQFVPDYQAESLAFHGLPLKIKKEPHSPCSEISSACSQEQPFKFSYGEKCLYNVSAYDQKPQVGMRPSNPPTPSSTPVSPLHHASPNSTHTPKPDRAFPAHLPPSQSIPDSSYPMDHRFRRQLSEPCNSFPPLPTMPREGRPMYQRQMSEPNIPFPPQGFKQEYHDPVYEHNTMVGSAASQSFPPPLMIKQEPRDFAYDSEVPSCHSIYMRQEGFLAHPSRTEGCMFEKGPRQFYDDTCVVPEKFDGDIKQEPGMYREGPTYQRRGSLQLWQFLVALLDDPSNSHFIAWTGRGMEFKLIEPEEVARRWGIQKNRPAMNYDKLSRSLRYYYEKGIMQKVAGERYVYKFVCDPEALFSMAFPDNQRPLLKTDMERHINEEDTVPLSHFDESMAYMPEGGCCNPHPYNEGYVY
# In short: as §1
sequence,measurement,setting,value
GATGAC,binding signal,FLI1,"1.58 fold enrichment (6-mer frequency, TF over GST control)"
same,binding signal,ELK1,"1.51 fold enrichment (6-mer frequency, TF over GST control)"
same,binding signal,GABPA,"1.62 fold enrichment (6-mer frequency, TF over GST control)"
same,binding signal,ERG,"1.59 fold enrichment (6-mer frequency, TF over GST control)"
same,binding signal,ELF1,"1.6 fold enrichment (6-mer frequency, TF over GST control)"
same,binding signal,EHF,"1.43 fold enrichment (6-mer frequency, TF over GST control)"
same,binding signal,SPI1,"1.58 fold enrichment (6-mer frequency, TF over GST control)"
same,binding signal,SPIB,"1.45 fold enrichment (6-mer frequency, TF over GST control)"
same,binding signal,ELK3,"1.45 fold enrichment (6-mer frequency, TF over GST control)"
same,binding signal,FEV,"1.47 fold enrichment (6-mer frequency, TF over GST control)"
same,binding signal,ETV5,"1.49 fold enrichment (6-mer frequency, TF over GST control)"
same,binding signal,HSF1,"1.27 fold enrichment (6-mer frequency, TF over GST control)"
same,binding signal,SPIC,"1.15 fold enrichment (6-mer frequency, TF over GST control)"
same,binding signal,ELF4,"1.56 fold enrichment (6-mer frequency, TF over GST control)"
same,binding signal,ELK4,"1.42 fold enrichment (6-mer frequency, TF over GST control)"
same,binding signal,ETV2,"1.35 fold enrichment (6-mer frequency, TF over GST control)"
same,binding signal,ELF3,"1.48 fold enrichment (6-mer frequency, TF over GST control)"
same,binding signal,CRX,"1.26 fold enrichment (6-mer frequency, TF over GST control)"
same,binding signal,ETV1,"1.55 fold enrichment (6-mer frequency, TF over GST control)"
